8 sequences from paper PMC7862700, “An all-to-all approach to the identification of sequence-specific readers for epigenetic DNA modifications on cytosine” can be followed below.

Assay in all cases: DAPPL (digital affinity profiling via proximity ligation, sequencing); 10 mM Tris-HCl pH 7.5, 50 mM NaCl, 1 mM DTT, 4% glycerol, room temperature, 30 min; GST-TFs on glutathione beads, 16-mer random dsDNA library, 0.1% formaldehyde crosslink after washing; high values mean tight binding
Conditions in all cases: protein: recombinant; tags: N-terminal GST; dsDNA, one strand shown

One test concerns the target T1, FLI1 (Homo sapiens, UniProt Q01543 1-452).
T1 sequence: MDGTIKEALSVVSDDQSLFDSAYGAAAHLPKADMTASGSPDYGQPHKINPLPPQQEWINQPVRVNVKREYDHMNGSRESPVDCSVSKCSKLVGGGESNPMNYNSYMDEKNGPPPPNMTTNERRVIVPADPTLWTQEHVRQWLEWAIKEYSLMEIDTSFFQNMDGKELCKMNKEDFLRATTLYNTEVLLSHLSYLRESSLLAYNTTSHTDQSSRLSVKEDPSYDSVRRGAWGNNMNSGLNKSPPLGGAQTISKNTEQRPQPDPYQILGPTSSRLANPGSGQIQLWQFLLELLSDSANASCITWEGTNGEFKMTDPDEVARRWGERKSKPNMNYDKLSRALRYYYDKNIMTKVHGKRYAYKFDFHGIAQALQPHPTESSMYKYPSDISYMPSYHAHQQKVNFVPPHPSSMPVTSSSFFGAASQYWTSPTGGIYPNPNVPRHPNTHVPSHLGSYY
In outline:
(§1)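 Pools were built from human transcription factors expressed in yeast as GST fusions, captured on glutathione beads and DNA-barcoded, along with a tag-only sample. Incubation with 200 nmole of a 16-mer random double-stranded DNA library lasted 30 min at room temperature in Tris/NaCl/DTT/glycerol buffer, and was followed by washing, 0.1% formaldehyde crosslinking, proximity ligation, PCR amplification and Illumina NextSeq500 sequencing. Binding signal is the quotient of each hexamer's read frequency for a factor and its frequency for the tag-only sample.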

The target in a further test is T2, ELK1 (Homo sapiens, UniProt P19419 1-428).
T2 sequence: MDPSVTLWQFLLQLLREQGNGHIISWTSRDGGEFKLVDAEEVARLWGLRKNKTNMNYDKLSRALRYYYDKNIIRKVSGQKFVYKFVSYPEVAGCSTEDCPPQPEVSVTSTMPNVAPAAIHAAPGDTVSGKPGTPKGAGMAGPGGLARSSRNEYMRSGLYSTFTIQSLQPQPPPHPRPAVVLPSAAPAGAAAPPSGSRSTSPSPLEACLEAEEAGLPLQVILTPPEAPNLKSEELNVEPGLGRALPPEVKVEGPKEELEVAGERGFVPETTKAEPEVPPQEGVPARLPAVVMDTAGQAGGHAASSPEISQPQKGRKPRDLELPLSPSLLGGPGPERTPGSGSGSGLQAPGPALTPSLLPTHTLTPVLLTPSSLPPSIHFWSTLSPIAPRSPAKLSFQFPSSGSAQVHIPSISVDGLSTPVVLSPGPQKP
The procedure, abridged: as §1

The target in the next test is T3, GABPA (Homo sapiens, UniProt Q06546 1-454).
T3 sequence: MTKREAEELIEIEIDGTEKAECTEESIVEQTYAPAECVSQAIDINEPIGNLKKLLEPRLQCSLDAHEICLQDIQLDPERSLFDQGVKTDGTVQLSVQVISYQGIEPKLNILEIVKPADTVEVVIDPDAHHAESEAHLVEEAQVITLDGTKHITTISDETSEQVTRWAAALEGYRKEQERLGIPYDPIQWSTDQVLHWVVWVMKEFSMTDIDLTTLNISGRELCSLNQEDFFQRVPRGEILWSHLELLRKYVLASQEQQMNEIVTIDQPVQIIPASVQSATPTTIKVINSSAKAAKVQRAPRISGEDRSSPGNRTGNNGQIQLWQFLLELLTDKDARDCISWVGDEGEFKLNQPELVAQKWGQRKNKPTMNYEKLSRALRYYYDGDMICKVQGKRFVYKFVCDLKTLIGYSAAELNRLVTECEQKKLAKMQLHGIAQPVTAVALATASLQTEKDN
The procedure, abridged:
as §1

Another test deals with T4, ERG (Homo sapiens, UniProt P11308 1-479).
T4 sequence: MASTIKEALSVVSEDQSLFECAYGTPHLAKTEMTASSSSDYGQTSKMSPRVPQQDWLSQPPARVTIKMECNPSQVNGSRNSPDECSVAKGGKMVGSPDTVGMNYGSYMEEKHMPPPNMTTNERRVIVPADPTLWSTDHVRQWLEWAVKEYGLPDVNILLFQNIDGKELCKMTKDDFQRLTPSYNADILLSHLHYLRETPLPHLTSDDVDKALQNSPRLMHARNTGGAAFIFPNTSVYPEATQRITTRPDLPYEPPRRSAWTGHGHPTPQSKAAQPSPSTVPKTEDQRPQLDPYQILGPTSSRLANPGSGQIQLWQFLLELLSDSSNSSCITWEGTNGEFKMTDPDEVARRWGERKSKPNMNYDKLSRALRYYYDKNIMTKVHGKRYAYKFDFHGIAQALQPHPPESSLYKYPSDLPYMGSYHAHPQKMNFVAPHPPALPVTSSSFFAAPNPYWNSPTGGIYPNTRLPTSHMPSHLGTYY
The procedure, abridged:
as §1

The next test concerns the target ELF1 (Homo sapiens, UniProt P32519 1-619). The procedure, abridged:
as §1

The target in the next test is T5, EHF (Homo sapiens, UniProt Q9NZC4 1-300).
T5 sequence: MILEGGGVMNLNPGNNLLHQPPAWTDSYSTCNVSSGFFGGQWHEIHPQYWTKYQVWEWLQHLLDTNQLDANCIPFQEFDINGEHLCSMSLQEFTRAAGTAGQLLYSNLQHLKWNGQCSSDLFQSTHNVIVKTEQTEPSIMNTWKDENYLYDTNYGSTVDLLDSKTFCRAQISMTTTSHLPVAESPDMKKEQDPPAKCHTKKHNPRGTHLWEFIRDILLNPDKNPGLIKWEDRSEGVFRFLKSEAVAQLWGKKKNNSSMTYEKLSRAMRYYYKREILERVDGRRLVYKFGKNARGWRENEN
In outline:
as §1

The next test concerns the target SPI1 (Homo sapiens, UniProt P17947 1-270). The procedure, abridged:
as §1

For a further test, the target named is SPIB (Homo sapiens, UniProt Q01892 1-262). The procedure, abridged:
as §1

For another test, the target named is T6, ELK3 (Homo sapiens, UniProt P41970 1-407).
T6 sequence: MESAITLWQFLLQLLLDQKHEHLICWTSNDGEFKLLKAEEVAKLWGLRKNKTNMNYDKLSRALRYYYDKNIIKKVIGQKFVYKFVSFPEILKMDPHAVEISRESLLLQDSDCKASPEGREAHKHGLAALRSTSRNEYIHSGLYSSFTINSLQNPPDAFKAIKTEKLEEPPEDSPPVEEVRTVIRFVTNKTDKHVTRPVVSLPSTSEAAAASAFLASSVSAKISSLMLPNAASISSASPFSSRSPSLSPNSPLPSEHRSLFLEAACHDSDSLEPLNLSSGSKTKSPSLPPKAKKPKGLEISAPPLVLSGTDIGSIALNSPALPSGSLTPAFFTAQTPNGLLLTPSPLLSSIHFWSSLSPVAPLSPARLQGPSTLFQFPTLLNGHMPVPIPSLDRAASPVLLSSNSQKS
In outline: as §1

Sequence of SPIB (Q01892 whole entry): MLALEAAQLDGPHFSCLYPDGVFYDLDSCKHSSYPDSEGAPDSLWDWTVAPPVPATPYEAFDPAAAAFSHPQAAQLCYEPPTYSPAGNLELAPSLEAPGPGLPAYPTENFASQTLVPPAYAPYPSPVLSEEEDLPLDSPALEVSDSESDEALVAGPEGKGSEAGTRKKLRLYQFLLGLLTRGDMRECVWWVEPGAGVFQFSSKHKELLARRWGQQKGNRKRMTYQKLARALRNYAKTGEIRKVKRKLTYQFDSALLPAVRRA
Sequence of ELF1 (P32519 whole entry): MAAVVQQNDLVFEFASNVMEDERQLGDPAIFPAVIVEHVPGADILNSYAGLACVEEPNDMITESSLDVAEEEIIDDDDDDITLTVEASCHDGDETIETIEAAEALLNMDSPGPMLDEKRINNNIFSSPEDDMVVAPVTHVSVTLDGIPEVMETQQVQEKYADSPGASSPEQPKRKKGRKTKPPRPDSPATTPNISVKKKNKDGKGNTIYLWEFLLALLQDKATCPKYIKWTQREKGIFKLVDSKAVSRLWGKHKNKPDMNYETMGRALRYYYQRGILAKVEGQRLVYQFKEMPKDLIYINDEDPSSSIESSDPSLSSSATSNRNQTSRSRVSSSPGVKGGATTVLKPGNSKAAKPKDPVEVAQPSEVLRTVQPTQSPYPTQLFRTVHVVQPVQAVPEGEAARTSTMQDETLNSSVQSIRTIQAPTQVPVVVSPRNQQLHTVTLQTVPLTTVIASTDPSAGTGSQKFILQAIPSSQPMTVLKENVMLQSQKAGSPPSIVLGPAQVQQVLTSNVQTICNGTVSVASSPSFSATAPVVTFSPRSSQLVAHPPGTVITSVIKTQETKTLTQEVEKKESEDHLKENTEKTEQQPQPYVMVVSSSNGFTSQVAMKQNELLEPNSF

In the case of AAATAT, the binding signal with FLI1 is 1.24 fold enrichment (6-mer frequency, TF over GST control); in the test with ELK1, 1.34 fold enrichment (6-mer frequency, TF over GST control); with GABPA, 1.33 fold enrichment (6-mer frequency, TF over GST control); with ERG, 1.34 fold enrichment (6-mer frequency, TF over GST control); in the test with ELF1, 1.37 fold enrichment (6-mer frequency, TF over GST control); with EHF it was 1.31 fold enrichment (6-mer frequency, TF over GST control). In addition, the binding signal with SPI1 is 1.32 fold enrichment (6-mer frequency, TF over GST control); with SPIB it was 1.47 fold enrichment (6-mer frequency, TF over GST control); with ELK3, 1.38 fold enrichment (6-mer frequency, TF over GST control).
With CCGGAT, the binding signal is 3.23 fold enrichment (6-mer frequency, TF over GST control) with FLI1; 3.45 fold enrichment (6-mer frequency, TF over GST control) with ELK1; 2.97 fold enrichment (6-mer frequency, TF over GST control) in the test with GABPA; 4.05 fold enrichment (6-mer frequency, TF over GST control) with ERG; 2.97 fold enrichment (6-mer frequency, TF over GST control) with ELF1; 3.16 fold enrichment (6-mer frequency, TF over GST control) with EHF. Also, the binding signal in the test with SPI1 is 2.86 fold enrichment (6-mer frequency, TF over GST control); in the test with SPIB, 3.26 fold enrichment (6-mer frequency, TF over GST control); in the test with ELK3, 3.33 fold enrichment (6-mer frequency, TF over GST control).
Turning to CATCTC, the binding signal with FLI1 is 1.42 fold enrichment (6-mer frequency, TF over GST control); with ELK1, 1.3 fold enrichment (6-mer frequency, TF over GST control); in the test with GABPA, 1.34 fold enrichment (6-mer frequency, TF over GST control); in the test with ERG, 1.24 fold enrichment (6-mer frequency, TF over GST control); with ELF1, 1.37 fold enrichment (6-mer frequency, TF over GST control); with EHF it was 1.31 fold enrichment (6-mer frequency, TF over GST control). The binding signal with SPI1 is 1.36 fold enrichment (6-mer frequency, TF over GST control); with SPIB, 1.26 fold enrichment (6-mer frequency, TF over GST control); with ELK3, 1.22 fold enrichment (6-mer frequency, TF over GST control).
Turning to TCCTAA, the binding signal was 1.63 fold enrichment (6-mer frequency, TF over GST control) with FLI1; 1.34 fold enrichment (6-mer frequency, TF over GST control) with ELK1; 1.41 fold enrichment (6-mer frequency, TF over GST control) with GABPA; 1.58 fold enrichment (6-mer frequency, TF over GST control) in the test with ERG; 1.49 fold enrichment (6-mer frequency, TF over GST control) with ELF1; 1.27 fold enrichment (6-mer frequency, TF over GST control) in the test with EHF. Besides, the binding signal with SPI1 is 1.43 fold enrichment (6-mer frequency, TF over GST control); with SPIB, 1.49 fold enrichment (6-mer frequency, TF over GST control); with ELK3 it was 1.43 fold enrichment (6-mer frequency, TF over GST control).
With TCCTTT, the binding signal was 1.64 fold enrichment (6-mer frequency, TF over GST control) with FLI1; 1.75 fold enrichment (6-mer frequency, TF over GST control) with ELK1; 1.72 fold enrichment (6-mer frequency, TF over GST control) with GABPA; 1.79 fold enrichment (6-mer frequency, TF over GST control) with ERG; 1.81 fold enrichment (6-mer frequency, TF over GST control) in the test with ELF1; 1.73 fold enrichment (6-mer frequency, TF over GST control) in the test with EHF. The binding signal is 1.83 fold enrichment (6-mer frequency, TF over GST control) with SPI1; 1.67 fold enrichment (6-mer frequency, TF over GST control) with SPIB; 1.81 fold enrichment (6-mer frequency, TF over GST control) in the test with ELK3.
Consider TCCTCA, for which the binding signal with FLI1 is 1.53 fold enrichment (6-mer frequency, TF over GST control); with ELK1, 1.47 fold enrichment (6-mer frequency, TF over GST control); in the test with GABPA it was 1.6 fold enrichment (6-mer frequency, TF over GST control); in the test with ERG, 1.51 fold enrichment (6-mer frequency, TF over GST control); in the test with ELF1, 1.49 fold enrichment (6-mer frequency, TF over GST control); with EHF, 1.65 fold enrichment (6-mer frequency, TF over GST control). The binding signal is 2.25 fold enrichment (6-mer frequency, TF over GST control) with SPI1; 1.6 fold enrichment (6-mer frequency, TF over GST control) in the test with SPIB; 1.55 fold enrichment (6-mer frequency, TF over GST control) with ELK3.
Regarding AAAGAC, the binding signal is 1.06 fold enrichment (6-mer frequency, TF over GST control) in the test with FLI1; 1.07 fold enrichment (6-mer frequency, TF over GST control) with ELK1; 1.02 fold enrichment (6-mer frequency, TF over GST control) with GABPA; 1.07 fold enrichment (6-mer frequency, TF over GST control) with ERG; 1 fold enrichment (6-mer frequency, TF over GST control) with ELF1; 1.05 fold enrichment (6-mer frequency, TF over GST control) with EHF. In addition, the binding signal with SPI1 was 1.1 fold enrichment (6-mer frequency, TF over GST control); with SPIB, 1.08 fold enrichment (6-mer frequency, TF over GST control); with ELK3 it was 1.02 fold enrichment (6-mer frequency, TF over GST control).
On to TAACCC, for which the binding signal in the test with FLI1 is 1.31 fold enrichment (6-mer frequency, TF over GST control); in the test with ELK1, 1.4 fold enrichment (6-mer frequency, TF over GST control); with GABPA it was 1.25 fold enrichment (6-mer frequency, TF over GST control); with ERG it was 1.23 fold enrichment (6-mer frequency, TF over GST control); with ELF1 it was 1.28 fold enrichment (6-mer frequency, TF over GST control); with EHF it was 1.25 fold enrichment (6-mer frequency, TF over GST control). In addition, the binding signal was 1.18 fold enrichment (6-mer frequency, TF over GST control) with SPI1; 1.21 fold enrichment (6-mer frequency, TF over GST control) with SPIB; 1.38 fold enrichment (6-mer frequency, TF over GST control) with ELK3.
